Data published in PubChem BioAssay (NCI).
Several values for one entry are separate records, joined by “and”; a condition that tells them apart may be missing. Identical values can stand only once. This is part of a sample that, as a whole, favours compounds with a hit. Of some 79,000 tested, about 15% had one in any assay. Activity calls are given as the source filed them. No stated cut-off is given here; in the data, active means growth inhibition above about 70%; inactive means the rest.

Key:
[1] = NCI Yeast Anticancer Drug Screen. Data for the rad50 strain (AID 155);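 further: 0% = growth of vehicle-only cultures of the same strain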; details: S. cerevisiae rad50 strain growth inhibition, hits give high values; at 50.0 µM unless noted
Procedure, shortened: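 DNA repair mutant yeast, compound exposure, growth read-out; inhibition is taken relative to vehicle.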

[2] = NCI Yeast Anticancer Drug Screen. Data for the mec2-1 strain (AID 157); details: S. cerevisiae mec2-1 strain, hits give high values; at 50.0 µM unless noted
Procedure, shortened: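 Cells of the genetically defined mec2-1 yeast strain are incubated with test compound. Inhibition of growth is calculated against vehicle-treated controls.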

[3] = NCI Yeast Anticancer Drug Screen. Data for the sgs1 mgt1 strain (AID 161);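 further: 0% = growth of cultures given vehicle only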; details: S. cerevisiae sgs1 mgt1 strain, hits give high values; at 50.0 µM unless noted
Procedure, shortened: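 Test agents were incubated with a DNA-repair-mutant yeast strain. Growth was then read and compared against vehicle-treated controls.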

[4] = NCI Yeast Anticancer Drug Screen. Data for the cln2 rad14 strain (AID 165);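 further: 0% = growth equal to vehicle treated cultures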; details: S. cerevisiae cln2 rad14 strain, hits give high values; at 50.0 µM unless noted
Procedure, shortened: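 The screen exposed genetically defined yeast (cln2 rad14) to test compounds and scored growth inhibition relative to vehicle-treated controls.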

[5] = NCI Yeast Anticancer Drug Screen. Data for the bub3 strain (AID 167); details: S. cerevisiae bub3 mutant strain, hits give high values; at 50.0 µM unless noted
Procedure, shortened: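 In this screen, a yeast mutant lacking normal mitotic checkpoint function is challenged with compound. Relative growth versus vehicle gives the inhibition value.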

[6] = NCI Yeast Anticancer Drug Screen. Data for the mlh1 rad18 strain (AID 175); details: S. cerevisiae mlh1 rad18 strain growth inhibition, hits give high values; at 50.0 µM unless noted
Procedure, shortened: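 Compound-treated yeast growth, normalised to vehicle controls. Strain bears defined DNA repair mutations.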

Measured: growth inhibition

Cn1c2cccc3nnc4cccc(c4c32)n1C
inactive: [1] -37.1% | [2] -9.3% | [3] -4.9% | [4] 4.2% | [5] -6.65% | [6] -11.8%

Cc1ncc(CN=Cc2ccc(Cl)cc2)c(N)n1
inactive: [1] 9.8% | [2] 17% | [3] -9.45% | [4] -12% | [6] 13.2%

CC1SCc2nc3ccccc3n21 (stereo not drawn)
inactive: [1] 2.25% | [2] -10.8% | [3] 27.9% | [4] 12.1% | [6] -35.5%

CCOC(=O)C(NC(C)=O)(Nc1ccc(S(N)(=O)=O)cc1)C(F)(F)F (stereo not drawn)
inactive: [1] -16.2% | [2] 1.55% | [3] 3.95% | [4] 27.6% | [6] -28.9%

CC(=O)OCC1COC(c2ccc(C)cc2)O1 (stereo not drawn)
inactive: [1] 12.9% | [2] -2.1% | [3] -13.8% | [4] -2.5% | [6] -11.8%

CC(C)CNC(=O)c1ccccc1Cl
inactive: [1] -22.9% | [2] 20.1% | [3] -5.4% | [4] -32.4% | [5] 2.55% | [6] -11.1%

O=C(O)C(c1ccccc1)N1C(=O)C(Cl)=C(Cl)C1=O (stereo not drawn)
inactive: [1] -0.1% | [2] -6.35% | [3] 1.4% | [4] -10.8% | [6] 10.8%

O=C(O)c1cccc(C(=O)O)c1-c1c(C(=O)O)cccc1C(=O)O
inactive: [1] -5.2% | [2] 17.8% | [3] 7.7% | [4] -80.5% | [6] 4.05%

C/C=C/C#C/C=C1/C=CC(=O)O1
inactive: [1] -5.95% | [2] -1.35% | [3] -7.2% | [4] 37.1% | [6] 10.1%

O=C(O)/C=C/c1cc(Br)sc1Br
inactive: [1] -2.05% | [2] 7.35% | [3] 5% | [4] -11.3% | [6] 19.5%

Cc1ccc(S(=O)(=O)NNC(=O)CCn2[nH]c(=O)c(Cl)c(Cl)c2=O)cc1
inactive: [1] -16.9% | [2] -9.65% | [3] -8.1% | [4] -38.1% | [6] -12.1%

CC(=O)CC(=O)Nc1nc2ccccc2s1
inactive: [1] -4.45% | [2] 2.65% | [3] 9.05% | [4] -13.2% | [6] 15.2%

S=c1sc2c(s1)SCCCCSCCCCSc1sc(=S)sc1SCCCCSCCCCS2
inactive: [1] 13.3% | [2] 8.6% | [3] 1.1% | [4] 16.1% | [6] -29.4%

COc1cc(OC)c(/C=N/N=C(\N)NO)c(OC)c1
inactive: [1] -8.95% | [2] 12.2% | [3] -0.7% | [4] 9.65% | [6] -9.75%

CC1C(c2ccccc2)OCCN1CN1C(=O)c2ccccc2C1=O (stereo not drawn)
inactive: [1] 10.8% | [2] 17.4% | [3] 12.4% | [4] 21.8% | [6] -3.6%

COC(=O)c1cccc(C(=O)OC)c1
inactive: [1] -33.1% and 14.2% | [2] -3.45% and -1.6% | [3] -14.4% and 18.8% | [4] 5.2% and -1.7% | [6] 3.75% and 15.4%

C1=CC(=CN2CCc3ccccc3C2)C=C1
inactive: [1] 2.55% | [2] -8.45% | [3] 3.05% | [4] -6.95% | [6] 6.05%

N#CCCC(C#N)(CCC#N)C(N)=O
inactive: [1] 11.9% | [2] -18% | [3] -2.6% | [4] -49.6% | [6] 1.55%

O=C(NCCCl)c1ccc(Cl)c(Cl)c1
inactive: [1] 2.8% | [2] 0.25% | [3] 4.95% | [4] -20.9% | [6] 3.7%

CC1C(C)(C)C23CC12C1(OCCO1)C3Br (stereo not drawn)
inactive: [1] -11.4% | [2] -4.4% | [3] -6.6% | [4] 14.6% | [5] 10.8% | [6] 25.4%

Nc1nc(Cl)cc(NCCO)n1
inactive: [1] -1.15% and -5.05% | [2] -36.6% and 7% | [3] -39.5% and 20.7% | [4] -7.85% and -0.25% | [6] 1.8% and 43.4%

O=C(O)C1Oc2cc3ccccc3cc2O1
inactive: [1] 30.4% | [2] 16.4% | [3] 19.8% | [4] 20.3% | [6] 24.5%

O=S(=O)(CCCl)c1ccc(Br)cc1
inactive: [1] 51.6% | [2] 44.6% | [3] 56.7% | [4] 18.8% | [6] 57.5%

O=c1c2cc(Cl)ccc2c2ccc(Cl)cc2c(=O)n1-c1ccc2c(c1)Cc1ccccc1-2
inactive: [1] 1.65% | [2] -0.2% | [3] -1.7% | [4] -10.6% | [6] -3.4%

CC(=O)OCC1OC(OC(C)=O)C(OC(C)=O)C(OC(C)=O)C1OC(C)=O (stereo not drawn)
inactive: [1] -0.8% and 33.3% | [2] 0.25% and 9.6% | [3] -17.5% and 21.1% | [5] -14.4% and 5.45% | [6] -26.1% and 8.9%

CCOc1ccc(F)cc1
inactive: [1] 10.7% | [2] -13.5% | [3] 16.5% | [5] 6.3% | [6] 25.9%

CCN(CC)CCNc1ccc2ncn3c4cc(=O)ccc4c(O)c1c23
inactive: [1] -2.3% | [2] -31.5% | [3] -46.4% | [5] -7.85% | [6] 4.3%

O=[N+]([O-])c1ccc(/C=C(/c2ccc([N+](=O)[O-])o2)S(=O)(=O)c2ccccc2)cc1
active: [3] 76.8%
inactive: [1] 64.8% | [2] 13.8% | [4] 43% | [6] 60.5%

O=C1C=CC=C/C1=C1/SC(c2ccccc2)=C(O)N1c1ccccc1
inactive: [1] -40.2% | [2] -8.2% | [3] -12.5% | [5] -19.9% | [6] -18.5%

CN(C)c1cccc2ccccc12
inactive: [1] -1.25% | [2] 9.1% | [3] 20.7% | [5] 6% | [6] 18.9%

C=C1c2nc3ccccc3n2C=C(c2ccccc2)N1c1ccc(OC)cc1
inactive: [1] -6.5% | [2] 15.3% | [3] -9.25% | [5] 17.5% | [6] 7.05%

CNc1cc([N+](=O)[O-])ccc1Br
inactive: [1] 10.2% | [2] 4.2% | [3] -1.1% | [5] 7.5% | [6] -14.9%

c1ccc(NN(Cc2cnccn2)c2ccccc2)cc1
inactive: [1] 9.75% | [2] -2.65% | [3] -24.9% | [5] -56.5% | [6] -12%

COc1ccc(C2OC3=C(Nc4cc(C)c(C)cc4N3)C2=O)cc1 (stereo not drawn)
inactive: [1] 11.2% | [2] -8.05% | [3] 2.05% | [5] -22.3% | [6] 13.8%

Cc1cccc[n+]1C
inactive: [1] 3.45% | [2] 4.35% | [3] 0.05% | [5] 22.9% | [6] 4.05%

CCOC(=O)Cc1nc2nn(Cc3ccccc3)cc2c(=O)[nH]1
inactive: [1] -48.8% | [2] -63.9% | [3] -7% | [5] -10.9% | [6] -19.8%

CN1OC(=O)OC(C)(c2ccccc2)C1=O (stereo not drawn)
inactive: [1] 2.9% | [2] -12.3% | [3] -2.3% | [5] 0.6% | [6] -0.05%

CCCCCCCCC(=O)NCCOC
inactive: [1] 10.9% | [2] 2.8% | [3] 5.8% | [5] -2.95% | [6] 10.6%

Nc1c(Br)cc(Br)cc1C(=O)O
inactive: [1] 23.9% | [2] -14.1% | [3] 42.2% | [5] -6.95% | [6] 5.7%

CC(=O)N(C(=O)CC(=O)NNCc1ccccc1Cl)c1ccc(Cl)cc1
inactive: [1] -11.4% | [2] -14.2% | [3] -19.6% | [5] -17% | [6] 6.3%

CCN(c1ccccc1)S(=O)(=O)C(C)S(=O)(=O)N(CC)c1ccccc1
inactive: [1] -1.05% | [2] -10.5% | [3] -1.2% | [5] 2.2% | [6] -6.85%
